Screening results (PubChem BioAssay)
ATXN2 expr inh: ATXN2 expression inhibition; HEK-293 ATXN2-luciferase reporter, luminescence, 24 h; Potency, µM (top dose mostly 57 µM), without a hit: at the highest dose activity change, negative = inhibition, actives largely listed as inhibitors; 360,000 compounds, 0.72% hits; AID 1745845; also: % is scaled to controls: 0 for no effect and ±100 for the full control effect; nearly all actives have a fitted effect of over 55% in size
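ATXN2-luciferase reporter cells (luciferase flanked by upstream and downstream ATXN2 gene portions) were treated 24 h at 37 °C with compounds at up to 57 uM. SteadyGlo luminescence gave expression; GF-AFC fluorescence gave viability.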
ATXN viability: viability counter-screen for ATXN expression inhibitors. S2 cells (HEK-293 line with an ATXN2-luciferase reporter) viability, CellTiter-Fluor protease fluorescence, 24 h. Potency, µM (titrated, usually from 56.7 µM), usual class: cytotoxic. 400,000 compounds, 0.49% hits; also: nearly all actives have a fitted effect of over 40% in size
HT1080 IDH1KD tx: toxicity to HT-1080 IDH1 knockdown cells (counter line). HT-1080 IDH1 knockdown viability, ATP luminescence, 48 h. Potency, µM (highest dose often 46.1 µM), for inactives: at the highest dose activity, negative = toxicity, usual class: cytotoxic. 360,000 compounds, 2% hits. AID 686971;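 also: 0% = DMSO wells and -100% = cell-free medium wells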
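% activity derives from luminescence (CellTiter-Glo), normalised to DMSO and no-cell wells. HT-1080-IDH1KD cells, 750/well, had 48 h compound exposure at 37 °C.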
KB-3-1 tox: KB-3-1 parental cell cytotoxicity; KB-3-1 viability, CellTiter-Glo ATP luminescence, 72 h; Potency, µM (series often up to 46.1 µM), most hits filed as cytotoxic; 400,000 compounds, 1.4% hits; AID 1347075; also: % is scaled to controls: 0 for no effect and ±100 for the full control effect; nearly all actives have a fitted effect of over 60% in size
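Parental KB-3-1 adenocarcinoma cells in phenol-red-free DMEM with 10% FBS were pin-treated with compounds at several concentrations, incubated 72 h at 37 °C, and viability read by CellTiter-Glo luminescence; concentration-effect curves were fitted after normalization.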
KB-V1 MDR tox: KB-V1 MDR subline cytotoxicity. KB-V1 MDR cells viability, CellTiter-Glo, 72 h. Potency, µM (titrated, usually from 46.1 µM), hits mostly cytotoxic. 400,000 compounds, 3.4% hits; also: % is scaled to controls: 0 for no effect and ±100 for the full control effect; nearly all actives have a fitted effect of over 60% in size
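In this primary screen, KB-V1 cells overexpressing P-gp are incubated with library compounds (lowest to highest concentration) for 72 h at 37 degrees C before a luminescent ATP viability read.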
HT1080NT lethal: kills 2HG-producing HT-1080-NT fibrosarcoma cells | 360,000 compounds, 1.6% hits | AID 686970 | Potency, µM (doses to about 46.1 µM), for the others: top-dose activity, negative = less viability, usual class: cytotoxic | HT-1080-NT fibrosarcoma viability, CellTiter-Glo ATP luminescence, 48 h;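 also: NT is the 2HG producing partner of a matched IDH1 knockdown line; 0% = DMSO-treated cells and -100% = media-only wells without cells; nearly all actives have a fitted effect of over 55% in size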
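Luminescent CellTiter-Glo readout after 48 hours of compound exposure at 37 degrees C defined viability of HT-1080-NT cells. Activity was normalized to DMSO wells and cell-free media wells; concentration-response curves were fitted and assigned curve classes.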
* = called active by the depositor; i = inactive; ? = inconclusive; . = not tested or not shown; ! = not confirmed by another sample; [ ] = remark or other dose. In the library only some 6.2% were active in any assay of this set; here they are far more common. Calls follow the shape of the dose curve; as a rule, active = well fitted curve in the direction sought with a large enough effect; inconclusive = small, poorly fitted or top-dose-only effect, or another doubt; inactive = no such curve, though single readings can be large; an effect the other way counts as inactive or inconclusive. Potency is read from the fitted curve at half-maximal effect.

SMILES | ATXN2 expr inh | ATXN viability | HT1080 IDH1KD tx | KB-3-1 tox | KB-V1 MDR tox | HT1080NT lethal
Cc1ccccc1CNC(=O)c1ccc(CN2CC(=O)N3CCCCC3C2=O)cc1 (centres undefined) | -5.2% | i | . | i | i | .
O=C1C=C(Nc2ccc(Cl)cc2)CC(c2ccccc2)C1 (centres undefined) | -23.9% | i | 9.2µM* | ? | ? | 11.6µM*
Cc1cc(C)c(NC(=O)C(=O)NCC(c2cccnc2)N2CCN(Cc3ccccc3)CC2)c(C)c1 (centres undefined) | -4.7% | i | . | i | i | .
CCc1ccccc1N(CC)C(=O)c1c(C)oc2ncn(C)c(=O)c12 | -7.8% | i | . | i | i | .
Cc1cccc(OCCCC(=O)Nc2nnc(C3CCCO3)s2)c1C (centres undefined) | -9.3% | i | 5.3% | i | i | 7.5%
Cc1ccc2c(c1)c1c(c(=O)n(-c3ccccc3)c(=O)n1CC(=O)c1ccc(F)cc1)n2C | -5.2% | i | . | i | i | .
COc1cc(NCc2ccc3nc(N)nc(N)c3c2C)cc(OC)c1OC | 3.55µM*! | ? | . | . | . | .
O=c1oc(-c2ccccc2)nc2sc3c(c12)CCC3 | . | ? | 7.7% | i | i | 4.0%
CCO[C@@H]1OC(C(=O)NCc2nc3ccccc3[nH]2)=C[C@H](C2CC2)[C@H]1CCCO | -5.2% | ? | ? | 5.17µM* | i | 18.4µM*
Cc1cccc(NC(=S)NNc2ncc(C(F)(F)F)cc2Cl)c1 | ? | i | -16.6% | ? | 14.6µM* | -1.5%
COc1ccc(-n2c(=O)c3sc4ccccc4c3n(Cc3ccccc3)c2=O)cc1 | 11.8% | i | . | i | i | .
CC(=O)C(Cl)C(=O)Nc1ccccc1 (centres undefined) | 2.9%[11.3 µM] | ? | ? | 20.6µM* | i | ?
COc1ccc(O)c(/C=N/Nc2nc(Nc3ccccc3)nc(-n3nc(C)cc3C)n2)c1 | ? | ? | 16.4µM* | 14.6µM* | ? | ?
Nc1ncnc2c1ncn2[C@@H]1O[C@H](COP(=O)(O)O)[C@@H](O)[C@H]1O | 55.5% | i | ? | i | ? | ?
c1ccc(C[C@H]2CN=C(Nc3ccccc3)N2CC2CCC2)cc1 | -17.5% | i | -23.6% | i | i | -4.8%
Cc1cc(/C=N/n2cnnc2)c(C)n1-c1ccc(C(=O)O)cc1 | . | . | 4.9% | i | i | 0.1%
COc1cc(/C=N/Nc2nc(Nc3ccccc3)nc(N3CCCCC3)n2)ccc1OCC(=O)O | 29.6% | ? | 25.8% | i | i | 2.1%
C/C(=N\NC(=O)c1ccc(C)cc1)c1c(C)[nH]n(-c2ccccc2)c1=O | . | ? | 14.6µM* | ? | ? | ?
Oc1cc(-c2nc3ccccc3s2)cc2c1OCCN(Cc1cccn1-c1nccs1)C2 | . | i | . | . | . | .
O=C(/C=C/c1ccc(O)c(O)c1)O[C@@H]1C[C@@](OC(=O)/C=C/c2ccc(O)c(O)c2)(C(=O)O)C[C@@H](O)[C@@H]1O | 5.8% | i | . | . | . | .
O=C(NC(CC(=O)N1CCN(c2ccccc2O)CC1)c1ccccc1)c1ccccc1Cl (centres undefined) | -23.3% | i | -5.7% | i | 5.8µM* | -10.9%
CN(CC(=O)Nc1ccccc1C(F)(F)F)C(=O)COc1ccccc1Cc1ccccc1 | 2.0% | i | -12.0% | i | 8.2µM* | 6.9%
CCN(Cc1ccccc1)S(=O)(=O)c1ccc(C(=O)N(CCCN(C)C)c2nc3c(F)cccc3s2)cc1 | -16.3% | i | -17.6% | i | i | -2.2%
CCOc1ccc2nc(NS(=O)(=O)Cc3ccccc3)sc2c1 | 26.7% | i | 6.51µM* | ? | ? | 5.8µM*
CC(=O)O[C@H]1[C@@H](O)[C@H](O)[C@H](Oc2c(O)c(C)c3c4c2[C@@H](C)CC[C@@H]4[C@@H](C)C[C@H]3C=C(C)C)O[C@H]1C | ? | ? | ? | ? | 25.9µM* | ?
SMILES | ATXN2 expr inh | ATXN viability | HT1080 IDH1KD tx | KB-3-1 tox | KB-V1 MDR tox | HT1080NT lethal
COc1ccc(CSC(=S)NNc2ccccc2)cc1 | . | ? | 13µM* | ? | i | ?
O=C(O)CC/C(=N\Nc1ccc([N+](=O)[O-])cc1)c1ccccc1 | -2.8% | i | -13.4% | i | i | -17.6%
CC(=O)OCC1=C(C(=O)O)N2C(=O)C(NC(=O)c3ccc(F)cc3)C2SC1 (centres undefined) | . | 14.1µM* | -4.2% | i | i | -6.4%
COc1ccc(Cn2c(=O)[nH]c3cc(C(=O)NC4CCN(Cc5ccccc5)CC4)ccc32)cc1 | ? | ? | -25.5% | i | i | -17.2%
Cc1ccc(C)c(CSc2nc3[nH]ncc3c(=O)[nH]2)c1 | -10.5% | i | 1.84µM* | 1.16µM* | 0.517µM* | 1.3µM*
Cc1ccc(-c2csc(NC(=S)NC(=O)/C=C/c3ccco3)n2)cc1 | -17.1% | i | 7.94µM* | 5.8µM* | 3.26µM* | 7.08µM*
CCC(=O)NC(=S)Nc1cccc(Cl)c1N1CCCCC1 | -27.0% | i | 5.62µM* | ? | i | 4.47µM*
CC1=C(c2ccc(C)c(C)c2)S(=O)(=O)N=C1N1CCC(C(=O)NCCc2ccco2)CC1 | -6.7% | i | . | i | i | .
CN(Cc1ccccc1)CC(O)COc1ccc(CNCc2cccnc2)cc1 (centres undefined) | . | i | ? | i | i | -9.0%
COc1cccc(Nc2nc(C(N)C(C)C)cs2)n1 (centres undefined) | -6.1% | i | -13.2% | ? | i | ?
COc1ccc(N2CC(NC(=O)C3CCCCC3)CC2=O)cc1OC (centres undefined) | 2.0% | i | . | i | ? | .
CCCCN(C)C(=O)CN1C(=O)CCn2nc(-c3cn(C)c4ccccc34)cc21 | -4.7% | i | . | i | i | .
CCOc1ccc(NC(=O)c2cc([N+](=O)[O-])ccc2N2CCOCC2)cc1 | -23.4% | i | ? | i | 23.1µM* | ?
COc1cc(O)sc1C=Nc1ccc(Cl)cc1Cl | . | i | 1.4% | i | 20.6µM* | 17.2%
COc1ccc(C2C(C#N)=C(C)NC3=C2C(=O)c2ccccc23)cc1 (centres undefined) | -13.4% | i | 10.2% | i | i | 0.8%
COc1ccc2[nH]c(C)cc2c1 | . | . | . | i | i | .
COc1ccc(OC)c2[nH]c(=O)c(CCNC(=O)c3ccc(S(=O)(=O)N4CCCCC4)cc3)cc12 | -7.0% | i | 2.9% | i | 8.2µM* | 5.1%
COc1ccc(N2C(=O)CSC23C(=O)N(Cc2ccccc2F)c2ccccc23)cc1Cl (centres undefined) | ? | ? | . | ? | 18.4µM* | .
CCN1/C(=C/c2ccc3ccccc3[n+]2CCCS(=O)(=O)[O-])C=Cc2cc(C)ccc21 | -15.9% | 17.8µM* | -17.5% | i | i | -13.7%
COc1ccc(OC)c(NC(=O)Cn2c(=O)cc(-c3ccccc3)c3c(C)nn(C)c32)c1 | ? | ? | . | i | i | .
